Screening results as filed in PubChem BioAssay.
Hits are enriched below; roughly 3.9% of the tested compounds scored in any of these assays.
Cardio protect = modulators protecting cardiomyocytes from myocardial damage. protection from H2O2 cell death, % at 20 µM. 360,000 tested, 0.63% active. H9c2 cardiomyocytes, H2O2 injury protection, ATPLite, 2 h;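 active = compounds giving at least 50% protection of heart cells from peroxide-induced death in the single-dose screen, raw or plate-pattern-corrected value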;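 also: 0% = DMSO wells with peroxide and 100% = DMSO wells without peroxide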
UBC9 SUMO inh = inhibitors of human SUMOylation (UBC9); P63279; HTRF SUMOylation assay, SAE1/SAE2 + UBC9, in vitro; inhibition, % at 35 µM; 290,000 tested, 0.36% active; AID 2006; in the data active = inhibition above about 50%, passing the limit was not always enough
Target sequence (P63279 whole entry, looked up): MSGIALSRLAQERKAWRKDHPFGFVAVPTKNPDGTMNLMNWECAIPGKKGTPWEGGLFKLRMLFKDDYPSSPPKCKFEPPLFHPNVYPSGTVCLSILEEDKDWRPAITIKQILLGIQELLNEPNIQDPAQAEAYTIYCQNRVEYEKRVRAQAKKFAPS
ALR inh = inhibitors of human sulfhydryl oxidase ALR; 290,000 tested, 3.8% active; inhibition, % (concentration not given with the values); purified ALR, DTT oxidation, H2O2 HRP-luminol luminescence; P55789;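 active = mean replicate inhibition above about 79%, with every replicate also reaching it, limit read from the data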
Target sequence (P55789 whole entry, looked up): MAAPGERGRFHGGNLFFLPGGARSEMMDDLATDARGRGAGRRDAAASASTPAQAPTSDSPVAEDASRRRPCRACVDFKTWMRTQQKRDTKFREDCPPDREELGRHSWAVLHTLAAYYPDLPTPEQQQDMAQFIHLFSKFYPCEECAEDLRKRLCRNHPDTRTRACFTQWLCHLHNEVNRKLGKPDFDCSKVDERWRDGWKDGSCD
NTR1 ag = agonists of human neurotensin receptor NTR1. NTR1-U2OS beta-arrestin-GFP spot imaging, agonist mode. activation, % at 20 µM. 330,000 tested, 0.17% active. AID 493036;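 active = activation at or above 40% of the spot to cytoplasm intensity ratio, with at least 20 cells analyzed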;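 also: 0% = DMSO without peptide and 100% = 100 nM NTR1 peptide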
* marks the source's active call; other numbers are inactive results; · = no result shown.

SMILES | Cardio protect | UBC9 SUMO inh | ALR inh | NTR1 ag
CCOC(=O)C(=NC1CCS(=O)(=O)C1)NNc1ccc(Br)cc1 (configuration not stated) | -1 | 4 | 99* | 2
CCn1c(SCC(=O)Nc2ccc(C)cc2)nc2sc3c(c2c1=O)CCN(C)C3 | 1 | -8 | 99* | 0
CCOc1ccc(C(C(=O)NCC2CCCO2)N(C(=O)c2snc(C(N)=O)c2N)c2ccccc2F)cc1 (configuration not stated) | 61* | 11 | · | 7
CC(C(=O)NC(=O)NC1CCCCC1)N1CCN(c2ccccn2)CC1 (configuration not stated) | -4 | 6 | -10 | 0
Cc1cc(C(=O)NNc2ccccc2F)no1 | 10 | -11 | 99* | 0
CCOC(=O)c1[nH]c2ccc(OC)cc2c1NC(=O)C(C)N1CCSCC1 (configuration not stated) | · | 32 | · | ·
CC(=O)N1Cc2cc(N)ccc2Oc2ccccc21 | 2 | 10 | 89* | 0
CN(C)/C=N/c1[nH]ncc1C#N | 9 | 20 | -5 | 1
O=S(=O)(c1ccc(Cl)c(NC(=S)Nc2ccccc2N2CCOCC2)c1)N1CCOCC1 | 7 | 10 | 98* | -1
Fc1ccccc1Nc1n[nH]c(=S)s1 | -2 | 18 | 99* | 0
CCOC(=O)c1c(C)oc2cc(Br)c(OC(C)C(=O)OCC)cc12 (configuration not stated) | -1 | -15 | -18 | 8
O=C(NNc1ccc([N+](=O)[O-])cc1)C1CC2CCCC(C1)C2=O (configuration not stated) | 0 | 7 | 86* | 0
CC(C)Oc1ccccc1/C=N/n1nnnc1N | 8 | · | -2 | 0
CCOC(=O)C(=NC(C)CC)NNc1cccc(C(F)(F)F)c1 (configuration not stated) | -16 | -9 | · | 2
CCC(C)NC(=O)CS(=O)Cc1nc(-c2cccc(C)c2)oc1C (configuration not stated) | 12 | 0 | 98* | -1
NC(=O)c1sc(-c2ccsc2)cc1NS(=O)(=O)c1ccc(C(F)(F)F)cc1 | -9 | 9 | 0 | 0
CC(=O)c1cc2c(cc1NC(=O)c1ccco1)OCCO2 | 5 | 24 | -18 | 1
COc1cc(C2Nn3c(nnc3-c3ccccc3OC)S2)ccc1O (configuration not stated) | -8 | -3 | 99* | 1
COc1ccc(Cn2nnnc2C(c2cccnc2)N2CCN(c3ccc(O)cc3)CC2)cc1 (configuration not stated) | -1 | -2 | 98* | 1
Cc1noc2ncnc(Sc3ccc(Br)cc3)c12 | 10 | 2 | 99* | 6
CCOC(=O)N/N=C/c1ccc(N2CCOCC2)s1 | 2 | -38 | 99* | 2
COc1ccc(Nc2nc(-c3cccs3)nc3ccccc23)cc1S(=O)(=O)N1CCOCC1 | 67* | · | -9 | 21
CCCCCCn1cnc2c(c1=O)c1nc3ccccc3nc1n2/N=C/c1ccco1 | 55* | 5 | · | ·
CC(=O)Nc1cccc(OCC(O)Cn2cnc3ccccc32)c1 (configuration not stated) | 1 | 6 | 100* | 5
Cc1cc(C)c(C(=O)CSc2nnc(C)c(=O)[nH]2)cc1C | 4 | 11 | 95* | 0
SMILES | Cardio protect | UBC9 SUMO inh | ALR inh | NTR1 ag
CCOC(=O)COc1cc2c(C(=O)OCC)c(C)oc2cc1Br | -3 | -16 | 97* | -1
O=C(NC1CCC(O)CC1)c1ccc(-c2ccc(Cl)cc2)o1 (configuration not stated) | 1 | · | 11 | -1
Cc1ccc(C(C)C)c(OCC(=O)NN2C(=O)c3ccccc3C2=O)c1 | -3 | -8 | 1 | 1
CCOC(=O)Cc1csc(NC(=O)Nc2cccc(OC)c2)n1 | -2 | -9 | 9 | -1
Brc1ccc2nc(-c3ccncc3)c(NC3CCCC3)n2c1 | 12 | 15 | · | 2
CSc1nsc(SCC(=O)Nc2ccccn2)n1 | 3 | 9 | -5 | 0
Cc1ccc(-c2csc(N/N=C/c3ccco3)n2)cc1 | -6 | 2 | -2 | 4
O=S(=O)(N/N=C\c1ccc2c(c1)OCO2)c1ccc(F)cc1 | 2 | -7 | 86* | 1
c1ccc(Cn2nnnc2C(c2ccccn2)N2CCN(c3ccccc3)CC2)cc1 (configuration not stated) | 14 | -8 | 98* | 1
C=CCn1c(NCc2ccco2)nc2ccccc21 | 10 | 0 | 17 | 0
Cc1ccc(-c2nnn(CC(=O)N(CC3CCCO3)C(C(=O)NC(C)(C)C)c3ccc(F)cc3)n2)o1 (configuration not stated) | -2 | 10 | 99* | 0
Fc1ccc(/C=N/N2CCCCC2)c(F)c1 | -4 | 24 | · | 0
CCN1CCN(CCn2c(=S)[nH]c3cc4c(cc3c2=O)OCO4)CC1 | 4 | 18 | 92* | 4
Cc1cccc(NS(=O)(=O)c2cccc([N+](=O)[O-])c2)n1 | -7 | 13 | -29 | 0
OCC[C@H]1C[C@H](O)[C@@H](O)[C@@]2(CCc3ccccc3CO2)O1 | 5 | · | 0 | -2
